PubChem BioAssay (NCATS)
Records with an inconclusive call do not appear. The source made the active and inactive calls. Calls come from the whole dose curve; as a rule, active = well fitted curve in the direction sought with a large enough effect in the signal ratio (not every such curve was filed as active); inconclusive = small, poorly fitted or top-dose-only effect, or effect the other way, or a change in a side signal; inactive = no such curve, though single readings can be large or run the other way; the % refers to the signal ratio.

What follows are compounds tested against Tyrosine-protein phosphatase non-receptor type substrate 1 (Homo sapiens) + Leukocyte surface antigen CD47 (Homo sapiens) (UniProt P78324+Q08722) (assay: CD47-SIRPalpha protein protein interaction - HTRF assay qHTS validation (AID 1347058; note: 0% is about no effect)). Conditions: TR-FRET HTRF CD47-His / biotin-SIRPalpha binding, ratio 665/615; series mostly up to 38.3 µM; activity change, negative = inhibition: at the top concentration.
Description: SIRPalpha is a myeloid cell expressed immunomodulatory receptor that binds the tumor expressed immune checkpoint CD47. Therapeutic disruption of this interaction leads to immune-mediated tumor rejection. This assay was used to quantitate CD47-SIRPalpha binding biochemically and evaluate chemical libraries for novel CD47-SIRPalpha inhibitors. To recapitulate the biological interaction of CD47 and SIRPalpha, we designed expression constructs to produce their recombinant, soluble, extracellular interaction domains. CD47 was produced with an N-terminal 6His tag. SIRPalpha was produced with an N-terminal Avi-Tag for site-specific biotin incorporation. The CD47-SIRPalpha interaction was measured by TR-FRET using affinity tag linked reagents (anti-6His-Eu donor and streptavidin-XL665 acceptor). SIRPalpha without biotin incorporation was used as a positive control inhibitor.
SEQUENCE No. (e.g., 1, 2, 3, etc.); […] (e.g., Cells, Incubation, Reagent, etc.); VALUE and DESCRIPTION.
1a. Reagent. 3 uL CD47-His (12.5 nM) and Anti-His Eu Donor reagent (0.7 nM) added to respective wells in Assay buffer; white/solid bottom high base, med bind 1536-well plates (Greiner 789075)
1b. Reagent. 2 uL Assay buffer negative control for background fluorescence
2. Reagent. 23 nL library compounds (7-pt, 1:4 intraplate titration series) or DMSO control transferred by Pin Tool
3. Centrifuge. Centrifuge plate for 30 s at 1000 RPM
4. Incubation.#Incubate reagents at room temperature for 30 min, protected from light
5. Reagent. 2 uL SIRPalpha-biotin (100 nM) in Assay buffer
6. Incubation.#Incubate reagents at room temperature for 30 min, protected from light
7. Reagent. 1 uL SAV-XL665 (85 nM) acceptor reagent added to respective wells
8. Centrifuge. Centrifuge plate for 30 s at 1000 RPM
9. Incubation. Incubate reagents at room temperature for 30 min, protected from light
10. Detector. Measure Top TR-FRET on EnVision (Eu/APC filter set); calculate ratio Ch1/Ch2
1. Assay buffer composition.#Phosphate buffered saline (PBS; 10 mM Phosphate, 137 mM NaCl, and 2.7 mM KCl; pH 7.4), 0.05% IGEPAL CA-630
2. 23nL of […] library compounds (7 plates) or DMSO vehicle control transferred to 9 Greiner white/solid bottom high base, TC plates in 7 interplate 1:5 titrations (see Yasgar, A. et al. 2008) with Pintool. Two of the 9 plates are DMSO-only in compound field at beginning and end of compound library-treated plates.
10. Detector settings#Mirror = LANCE/DELFIA Dual Enh; Ex. Filter = UV2[TRF] 320; Em. Filter = APC 665; 2nd Em. Filter = Europium 615; Measurement h = 6.5; Ex. light (%) = 100; Delay = […]; Window t = 100 us; No. Seq. windows = 1; Time between flashes = 2000us; No. of flashes = 100; No. of flashes for 2nd detector = 100; Calculation: "Ratio Ch1/Ch2"

Tyrosine-protein phosphatase non-receptor type substrate 1 (Homo sapiens) + Leukocyte surface antigen CD47 (Homo sapiens), sequence (P78324 whole entry, looked up): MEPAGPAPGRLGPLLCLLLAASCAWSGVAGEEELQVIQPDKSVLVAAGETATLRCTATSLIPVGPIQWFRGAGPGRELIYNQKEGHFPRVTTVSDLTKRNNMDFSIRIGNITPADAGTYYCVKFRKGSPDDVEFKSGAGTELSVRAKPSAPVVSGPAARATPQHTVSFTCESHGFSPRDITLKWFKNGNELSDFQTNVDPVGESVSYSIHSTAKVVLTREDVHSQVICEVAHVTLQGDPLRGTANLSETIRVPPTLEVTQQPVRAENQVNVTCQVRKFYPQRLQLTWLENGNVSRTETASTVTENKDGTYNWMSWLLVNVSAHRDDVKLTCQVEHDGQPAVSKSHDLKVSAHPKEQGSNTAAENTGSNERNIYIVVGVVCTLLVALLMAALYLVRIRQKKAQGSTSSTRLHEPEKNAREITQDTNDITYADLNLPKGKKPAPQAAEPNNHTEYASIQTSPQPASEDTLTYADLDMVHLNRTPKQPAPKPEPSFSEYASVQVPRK
Tyrosine-protein phosphatase non-receptor type substrate 1 (Homo sapiens) + Leukocyte surface antigen CD47 (Homo sapiens), sequence (Q08722 whole entry, looked up): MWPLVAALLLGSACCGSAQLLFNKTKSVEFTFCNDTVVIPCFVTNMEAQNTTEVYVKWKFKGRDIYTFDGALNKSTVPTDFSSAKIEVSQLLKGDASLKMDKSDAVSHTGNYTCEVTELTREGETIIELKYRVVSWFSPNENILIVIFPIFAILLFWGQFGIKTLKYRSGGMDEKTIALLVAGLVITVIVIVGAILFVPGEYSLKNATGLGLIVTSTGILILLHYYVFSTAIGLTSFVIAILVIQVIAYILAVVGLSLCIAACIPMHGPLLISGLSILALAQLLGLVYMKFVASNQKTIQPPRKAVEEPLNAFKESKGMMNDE

Structure (SMILES)	activity change, negative = inhibition
COC1(C2=NCCN2)COc2ccccc2O1 (stereo not given)	1.32% (inactive)
CNc1cc(NS(=O)(=O)c2ccc(N)cc2)nc(NC)n1	1.11% (inactive)
O=C(O)/C=C/c1cnc[nH]1	4.18% (inactive)
O=C(O)c1cccnc1C(=O)O	1.52% (inactive)
Oc1cc2c(cc1O)C(c1ccccc1)CNCC2 (stereo not given)	-2.22% (inactive)
NCC(O)(CS(=O)(=O)O)c1ccc(Cl)cc1 (stereo not given)	-0.596% (inactive)
CC(=O)N[C@@H](Cc1c[nH]c2ccccc12)C(=O)OCc1cc(C(F)(F)F)cc(C(F)(F)F)c1	-3.02% (inactive)
C=CCN1CCc2cc(O)c(O)cc2C(c2ccccc2)C1 (stereo not given)	1.13% (inactive)
COc1cc(N)c(Cl)cc1C(=O)OCCN1CCCCC1	1.37% (inactive)
NC1CONC1=O (stereo not given)	1.38% (inactive)
O=C(O)C1CCCNC1 (stereo not given)	-0.277% (inactive)
Nc1ccc(CCNc2ncnc3c2ncn3C2OC(CO)C(O)C2O)cc1 (stereo not given)	1.09% (inactive)
CC(=O)/C(C)=N/O	-0.156% (inactive)
CC1=C(C(=O)O)N2C(=O)[C@@H](NC(=O)C(N)C3=CCC=CC3)[C@H]2SC1 (stereo not given in full)	8.53% (inactive)
O=c1oc(Cl)c(Cl)c2ccccc12	-6.14% (inactive)
N[C@@H](CS(=O)O)C(=O)O	2.62% (inactive)
COc1cc(/C=C(\C#N)C(=O)Nc2nnc(C(F)(F)F)s2)ccc1OCc1ccc(C(F)(F)F)cc1C(F)(F)F	-2.98% (inactive)
C[C@H]1CC2C3CCC4=CC(=O)C=C[C@]4(C)[C@@]3(Cl)[C@@H](O)C[C@]2(C)[C@@]1(O)C(=O)CO (stereo not given in full)	-0.929% (inactive)
COC(=O)C(C)(N)Cc1ccc(O)cc1 (stereo not given)	0.136% (inactive)
Cn1cc(C(=O)OCC2CCN(CCNS(C)(=O)=O)CC2)c2ccccc21	-0.294% (inactive)

Structure (SMILES)	activity change, negative = inhibition
COc1cc(CNC(=O)CCCCCCC(C)C)ccc1O	-6.07% (inactive)
COc1cc([C@@H]2c3cc4c(cc3[C@H](O)C3COC(=O)[C@@H]32)OCO4)cc(OC)c1OC (stereo not given in full)	0.0496% (inactive)
O=C(O)CCC(=O)N1CCCC1C(=O)O (stereo not given)	0.918% (inactive)
NC(N)=NC(N)=Nc1cccc(Cl)c1	-0.463% (inactive)
CCN(CC)CCCCCCCCOC(=O)c1cc(OC)c(OC)c(OC)c1	-8.22% (inactive)
C[C@]12C=CC(=O)C=C1CC[C@@H]1C2=CC[C@]2(C)[C@@H](C(=O)CN3CCN(c4cc(N5CCCC5)nc(N5CCCC5)n4)CC3)CC[C@@H]12	0.328% (inactive)
S=C(S)N1CCCC1	-9.93% (inactive)
CCCCCC[C@@H]([C@@H](C)O)n1cnc2c(N)ncnc21	-0.659% (inactive)
NC1C=CC=C(C(=O)O)C1 (stereo not given)	-1.12% (inactive)
Cc1nc2c(OCc3ccccc3)cccn2c1CC#N	1.2% (inactive)
[Li+]	0.729% (inactive)
COc1cc(C(O)C(=O)O)ccc1O (stereo not given)	-0.962% (inactive)
Cn1cc(C(F)(F)F)nc1-c1ccc(OCC(O)CNCCOc2ccc(O)c(C(N)=O)c2)cc1 (stereo not given)	-1.64% (inactive)
C=CC1(C)CC(=O)C2(O)C(C)(O1)C(OC(C)=O)C(O)C1C(C)(C)CCC(O)C12C (stereo not given)	-1.32% (inactive)
CCCCCCCCCCC/C=C\C(C)(C)/C=C\CCCC(=O)O	-5.62% (inactive)
N[C@H](C(=O)O)[C@H](O)C(=O)O	1.03% (inactive)
CCN1C(=O)C=CC1=O	0.449% (inactive)
Cc1cccc(C2CN(C)CCc3c2cc(O)c(O)c3Cl)c1 (stereo not given)	7.82% (inactive)
O=c1ccc2c(OCCCCc3ccccc3)c3ccoc3cc2o1	-2.24% (inactive)
CC(N)(Cc1ccc(O)c(O)c1)C(=O)O (stereo not given)	1.23% (inactive)
